Source: PubChem BioAssay (Tox21)
Records with an inconclusive call do not appear. Calls of active or inactive are those of the source. Unless noted, calls come from the whole dose curve; as a rule, active = well fitted curve in the direction sought with a large enough effect in the repeat runs; inconclusive = weak or mixed curves; inactive = no such curve, though single readings can be large; an effect the other way counts as inactive or inconclusive.

Key:
[1] = qHTS assay to identify small molecule antagonists of the retinoic acid receptor (RAR) signaling pathway (AID 1159552; note: nearly all actives have a fitted effect of over 50% in size; note: potency is the fitted concentration of half-maximal effect)
Outline: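 Cells of the C3RL4 line were seeded, incubated overnight, then dosed with compounds in DMSO followed immediately by retinol (1 uM final). Six hours later luciferase detection reagent went in; signal was measured after 30 min at RT.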

[2] = qHTS assay to identify small molecule agonists of the retinoic acid receptor (RAR) signaling pathway (AID 1159553); note: potency is the fitted concentration of half-maximal effect
Outline: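 RARE-luc C3RL4 cells; overnight attachment 37 C/5% CO2; compound (DMSO) 6 hr; luciferase reagent, 30 min RT; luminescence read-out.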

[3] = qHTS assay to identify small molecule antagonists of the estrogen related receptor (ERR) signaling pathway from Tox21 library - cell viability counter screen (AID 1224834); note: nearly all actives have a fitted effect of over 30% in size; note: potency is the fitted concentration of half-maximal effect
Outline: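 Multiplexed viability counter screen in ERR cells: 17.5 h compound exposure at 37 C, CellTiter-Fluor added, 30 min at 37 C/5% CO2, fluorescence read.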

[4] = target: Luciferin 4-monooxygenase (Photinus pyralis) (UniProt P08659); assay: qHTS assay to identify small molecule inhibitors of firefly luciferase (AID 1224835); note: series mostly up to about 120 µM; nearly all actives have a fitted effect of over 25% in size
Sequence of Luciferin 4-monooxygenase (Photinus pyralis) (P08659 whole entry, looked up): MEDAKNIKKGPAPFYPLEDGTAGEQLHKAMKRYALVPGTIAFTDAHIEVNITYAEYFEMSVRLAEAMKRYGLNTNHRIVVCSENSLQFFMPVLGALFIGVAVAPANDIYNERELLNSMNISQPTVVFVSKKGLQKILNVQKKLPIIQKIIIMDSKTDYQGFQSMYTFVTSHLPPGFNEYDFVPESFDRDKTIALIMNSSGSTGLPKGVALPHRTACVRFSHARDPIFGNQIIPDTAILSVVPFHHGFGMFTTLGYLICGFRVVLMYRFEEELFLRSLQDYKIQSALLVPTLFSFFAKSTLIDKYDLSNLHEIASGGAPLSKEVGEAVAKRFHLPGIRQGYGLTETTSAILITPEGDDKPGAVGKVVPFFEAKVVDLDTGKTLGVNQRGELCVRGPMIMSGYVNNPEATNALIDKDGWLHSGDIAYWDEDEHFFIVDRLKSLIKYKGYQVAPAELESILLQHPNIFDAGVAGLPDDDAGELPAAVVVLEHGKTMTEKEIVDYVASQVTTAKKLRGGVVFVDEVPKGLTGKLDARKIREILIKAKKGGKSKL
Outline: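 Quantitative HTS format; KM concentrations of both substrates. Purified P. pyralis FLuc activity quantified from luminescence images.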

[5] = qHTS assay to identify small molecule agonists of the constitutive androstane receptor (CAR) signaling pathway - cell viability counter screen (AID 1224836); note: series mostly up to about 92 µM; nearly all actives have a fitted effect of over 45% in size
Outline: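 HepG2-CYP2B6-hCAR, 2500 cells/well, 4 h pre-incubation; cpd 15 conc + PK11195 0.75 uM final; 23 h, 37 C/5% CO2; CellTiter-Fluor, fluorescence.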

[6] = qHTS assay to identify small molecule antagonists of the constitutive androstane receptor (CAR) signaling pathway - cell viability counter screen (AID 1224837); note: nearly all actives have a fitted effect of over 45% in size; note: potency is the fitted concentration of half-maximal effect
Outline: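 Read-out: CellTiter-Fluor fluorescence after 23 hr at 37 C/5% CO2. Cells: HepG2 double-stable for hCAR and CYP2B6-2.2kb. Compounds tested at 15 concentrations in the presence of CITCO, final concentration 50 nM.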

[7] = target: Nuclear receptor subfamily 1 group I member 3 (Homo sapiens) (UniProt Q14994); assay: qHTS assay to identify small molecule antagonists of the constitutive androstane receptor (CAR) signaling pathway (AID 1224838);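 note: HepG2 cells stably expressing hCAR with CYP2B6 luciferase reporter stimulated by CITCO; nearly all actives have a fitted effect of over 40% in size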; note: potency is the fitted concentration of half-maximal effect
Sequence of Nuclear receptor subfamily 1 group I member 3 (Homo sapiens) (Q14994 whole entry, looked up): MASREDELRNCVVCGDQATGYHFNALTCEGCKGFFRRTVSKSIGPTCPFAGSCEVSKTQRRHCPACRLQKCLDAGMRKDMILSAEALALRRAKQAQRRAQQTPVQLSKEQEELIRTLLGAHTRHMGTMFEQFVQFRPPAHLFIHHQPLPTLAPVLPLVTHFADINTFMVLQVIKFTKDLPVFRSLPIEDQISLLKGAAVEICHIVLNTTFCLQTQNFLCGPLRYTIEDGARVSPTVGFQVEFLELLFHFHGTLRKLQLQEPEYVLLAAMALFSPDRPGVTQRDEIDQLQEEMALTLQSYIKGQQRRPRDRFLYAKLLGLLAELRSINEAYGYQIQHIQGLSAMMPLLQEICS
Outline: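 Read-out: ONE-Glo luciferase luminescence after 30 min at room temperature. HepG2-CYP2B6-hCAR double-stable cells, compounds in 15-point titration plus 50 nM CITCO final, 24 h at 37 C/5% CO2.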

[8] = target: Nuclear receptor subfamily 1 group I member 3 (Homo sapiens) (UniProt Q14994); assay: qHTS assay to identify small molecule agonists of the constitutive androstane receptor (CAR) signaling pathway (AID 1224839); note: nearly all actives have a fitted effect of over 15% in size; note: potency is the fitted concentration of half-maximal effect
Outline: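 HepG2-CYP2B6-hCAR cells, 2500/well, 4 h pre-incubation; compounds 15 conc.; PK11195 0.75 uM final; 24 h, 37 C/5% CO2; ONE-Glo luciferase read.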

[9] = qHTS assay to identify small molecule antagonists of the estrogen related receptor (ERR) signaling pathway - cell viability counter screen (AID 1224818); note: series mostly up to about 46 µM
Outline: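 Fluorescence from CellTiter-Fluor, read 30 min after reagent addition at 37 C, measured viability of ERR cells exposed to compounds for 17.5 h. Cells had settled 6 h before dosing.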

[10] = qHTS assay to identify small molecule antagonists of the estrogen related receptor (ERR) signaling pathway (AID 1224819; note: nearly all actives have a fitted effect of over 50% in size; note: potency is the fitted concentration of half-maximal effect)
Outline: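 Luminescence readout (One-Glo, 30 min, RT) of ERR cell line after 18 h compound exposure at 37 C; cells seeded 2,000/well, pre-incubated 6 h, compounds pinned from DMSO stocks.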

[11] = qHTS assay to identify small molecule agonists of the estrogen related receptor (ERR) signaling pathway (AID 1224820)
Outline: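 An ERR cell line provided by NTP was seeded at 2,000 cells per well and allowed to settle for 6 h before compounds in DMSO were added. After 18 h at 37 C, luciferase activity was measured by One-Glo luminescence.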

[12] = test system: estrogen-related receptor alpha (ERRalpha) with PGC-1alpha coactivator, human; assay: qHTS assay to identify small molecule antagonists of the estrogen related receptor signaling pathway with the pleiotropic PPARgamma coactivator (PGC) (AID 1224821; calls by dose curve;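 note: series mostly up to about 46 µM; lower luminescence signal means antagonism of PGC/ERR signalling; nearly all actives have a fitted effect of over 50% in size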)
Outline: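 A PGC/ERR cell line supplied by NTP is seeded, allowed 6 h at 37 C, and treated with test compounds in DMSO for 18 h. Signal is then measured as luciferase luminescence using One-Glo.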

[13] = qHTS assay to identify small molecule antagonists of the estrogen related receptor signaling pathway with the pleiotropic PPARgamma coactivator (PGC) cell viability counter screen (AID 1224822; note: series mostly up to about 46 µM)
Outline: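 Fluorescence read-out of CellTiter-Fluor after 30 min at 37 C; PGC/ERR cells, 2,000 per well, had been exposed to DMSO-dissolved compounds for 17.5 h following a 6 h pre-incubation.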

[14] = qHTS assay to identify small molecule agonists of the estrogen related receptor signaling pathway with the pleiotropic PPARgamma coactivator (PGC) (AID 1224823)
Outline: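 Compounds dissolved in DMSO are added by pin tool to PGC/ERR cells that have settled for 6 h, and incubation continues 18 h at 37 C. Reporter output is measured as One-Glo luminescence.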

[15] = qHTS assay to identify small molecule antagonists of the estrogen related receptor signaling pathway with the pleiotropic PPARgamma coactivator (PGC) from Tox21 10K library (AID 1224841; call rule not given here; note: series mostly up to about 92 µM; actives are mostly falling curves and most rising ones were filed inactive; nearly all actives have a fitted effect of over 50% in size)
Outline: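 Luminescence read-out (One-Glo luciferase reagent, 30 min at room temperature) from PGC/ERR cells exposed to DMSO-dissolved test compounds for 18 h at 37 C; cells, 2,000 per well, had been preincubated 6 h before compound transfer.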

[16] = qHTS assay to identify small molecule agonists of the estrogen related receptor signaling pathway with the pleiotropic PPARgamma coactivator (PGC) from Tox21 10K library (AID 1224842); note: nearly all actives have a fitted effect of over 15% in size
Outline: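 PGC/ERR reporter cells (NTP line) were seeded 2,000 per well, rested 6 h at 37 C/5% CO2, then pin-dosed with compounds in DMSO for 18 h at 37 C; luciferase read by One-Glo luminescence after 30 min at room temperature.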

[17] = qHTS assay to identify small molecule antagonists of the retinoid acid receptor (RAR) signaling pathway - cell viability counter screen (AID 1159551); note: nearly all actives have a fitted effect of over 35% in size
Outline: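 C3RL4 RARE-luciferase line; cpds + retinol 1 uM final, 6 h, 37 C/5% CO2; CellTiter-Glo ATP luminescence, 30 min RT.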

[18] = qHTS assay to identify small molecule antagonists of the estrogen related receptor signaling pathway with the pleiotropic PPARgamma coactivator (PGC) from Tox21 10K library - cell viability counter screen (AID 1224840; active = well fitted cell-killing curve with a large enough effect in the repeat runs, not every such curve was filed as active; note: nearly all actives have a fitted effect of over 40% in size)
Outline: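 Fluorescence read-out of CellTiter-Fluor viability reagent, added after cells had been exposed to compound in DMSO for 17.5 h at 37 C; 30 min development at 37 C/5% CO2. Cells: PGC/ERR line, 2,000/well.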

Measured: Potency

CCOC(=O)c1ccccc1C
inactive: [1] | [2] | [3] | [4] | [5] | [6] | [7] | [8]

CCCc1c(OCCCOc2ccc(OCC(=O)O)cc2)ccc(C(C)=O)c1O
not listed: [1] | [2] | [4] | [7] | [8] | [17] | [18]
inactive: all other assays above

CCCCC1C(=O)N(c2ccccc2)N(c2ccc(O)cc2)C1=O (configuration not stated)
inactive: [1] | [4] | [8]
active: [3] 18.8 µM | [7] 29.8 µM

CC[C@H](NC(=O)c1cc(F)ccc1NS(=O)(=O)c1cccc2cccnc12)c1ccccc1
inactive: [17] | [1] | [2] | [5] | [6]

Nc1ccc(C(=O)OCCCOC(=O)c2ccc(N)cc2)cc1
active: [8] 30.6 µM
inactive: [17] | [1] | [3] | [4] | [5] | [6] | [7]

c1cc[c]([Bi]([c]2ccccc2)[c]2ccccc2)cc1
inactive: [17] | [4] | [5] | [6] | [7] | [18] | [16]
active: [8] 15.4 µM

COC(=O)CC(=O)C(C)(C)C
inactive: [17] | [3] | [4] | [5] | [6] | [18]

CN(C)CCOC1=Cc2ccccc2Sc2ccc(Cl)cc21
inactive: [17] | [2] | [3] | [4] | [5] | [6] | [7] | [8] | [15]

CC1=NN(c2ccc(C(=O)O)cc2)C(=O)C1
active: [2] 68.6 µM
inactive: [17] | [1] | [5] | [6] | [18]

CNCCCC1c2ccccc2C=Cc2ccccc21
active: [1] 23.7 µM | [3] 29.8 µM
inactive: [9] | [10] | [11] | [12] | [4] | [15]

CC(=O)CC(c1ccc([N+](=O)[O-])cc1)c1c(O)c2ccccc2oc1=O (configuration not stated)
inactive: [17] | [3] | [4] | [5] | [6] | [8] | [18] | [15] | [16]

CSc1ccc(Oc2ccc(S(N)(=O)=O)cc2CN(C)C)cc1C
inactive: [17] | [3] | [4] | [5] | [6] | [7] | [8] | [18] | [15]

Cc1ccnc2ccccc12
inactive: [17] | [1] | [3] | [4] | [5] | [6] | [7] | [8] | [18]

Oc1ccc(Nc2ccccc2)cc1
inactive: [17] | [1] | [2] | [4] | [5] | [6] | [7] | [15] | [16]

CC(=O)[C@H]1CC[C@H]2[C@@H]3C=CC4=CC(=O)CC[C@@]4(C)[C@@H]3CC[C@]12C
inactive: [17] | [1] | [2] | [4] | [6] | [8]

CCOC(=O)/C=C/C(=O)O
inactive: [17] | [3] | [4] | [5] | [6] | [18]

C=CCNc1nc(NCC=C)nc(N2CCN(C(c3ccc(F)cc3)c3ccc(F)cc3)CC2)n1
inactive: [17] | [1] | [2] | [3] | [5] | [6] | [7] | [8] | [18]

NC(=O)N(O)[C@@H]1COc2cc(OCc3ccccc3)ccc21
inactive: [6] | [7]
active: [8] 0.193 µM

COc1cc2ncnc(Nc3ccc(F)c(Cl)c3)c2cc1OCCCN1CCOCC1
inactive: [7] | [8] | [16]
active: [3] 21.1 µM

Cc1occc1C(=O)Nc1ccc(C(=O)N2CCC(F)(F)/C(=C\C(=O)N3CCC(N4CCCCC4)CC3)c3ccccc32)cc1
inactive: [17] | [1] | [2] | [6] | [7] | [8] | [16]

CCNC(=O)N1CCN(CCCC(c2ccc(F)cc2)c2ccc(F)cc2)CC1
inactive: [17] | [2] | [11] | [14]
active: [10] 8.1 µM | [3] 18.8 µM | [6] 21.1 µM
